# Source: PubChem BioAssay (NCATS)
# Inconclusive results are not listed. Active and inactive are the calls of the source. Unless noted, the call rests on the fitted dose curve; in most records, active means well fitted curve in the direction sought with a large enough effect; inconclusive means small, poorly fitted or top-dose-only effect, or another doubt; inactive means no such curve, though single readings can be large; an effect the other way counts as inactive or inconclusive.
# How the values were obtained:
# [1] = target: Catechol O-methyltransferase (Homo sapiens) (UniProt P21964); experiment: Confirmatory Screen for Target Class Profiling of Small Molecule Inhibitors of Methyltransferases (AID 1745852; calls by dose curve; further: potency means the concentration at half of the fitted maximal effect; on activity change, negative = inhibition: on the % scale 0 is the no-effect control and ±100 the full control effect); details: MTase-Glo luminescence, SAH detection, recombinant enzyme; measured here: COMT max response; stronger effect = lower value
# Chain of Catechol O-methyltransferase (Homo sapiens) (P21964 whole entry, looked up): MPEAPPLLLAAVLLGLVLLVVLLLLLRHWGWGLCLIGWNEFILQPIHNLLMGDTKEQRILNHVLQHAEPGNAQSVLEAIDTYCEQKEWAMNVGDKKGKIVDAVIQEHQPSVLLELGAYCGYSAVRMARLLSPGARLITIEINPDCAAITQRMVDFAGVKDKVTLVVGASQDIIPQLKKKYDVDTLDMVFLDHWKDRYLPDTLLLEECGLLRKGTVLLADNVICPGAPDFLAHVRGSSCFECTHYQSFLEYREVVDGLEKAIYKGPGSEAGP
# [2] = target: Guanidinoacetate N-methyltransferase (Homo sapiens) (UniProt Q14353); experiment: as above; details: MTase-Glo luminescence, SAH detection, recombinant enzyme; activity change, negative = inhibition: at 57.3 µM (top of the series) unless noted; series mostly up to 57.3 µM
# [3] = target: Nicotinamide N-methyltransferase (Homo sapiens) (UniProt P40261); experiment: as above; details: MTase-Glo luminescence, SAH detection, recombinant enzyme; measured here: NNMT max response; stronger effect = lower value
# Chain of Nicotinamide N-methyltransferase (Homo sapiens) (P40261 whole entry, looked up): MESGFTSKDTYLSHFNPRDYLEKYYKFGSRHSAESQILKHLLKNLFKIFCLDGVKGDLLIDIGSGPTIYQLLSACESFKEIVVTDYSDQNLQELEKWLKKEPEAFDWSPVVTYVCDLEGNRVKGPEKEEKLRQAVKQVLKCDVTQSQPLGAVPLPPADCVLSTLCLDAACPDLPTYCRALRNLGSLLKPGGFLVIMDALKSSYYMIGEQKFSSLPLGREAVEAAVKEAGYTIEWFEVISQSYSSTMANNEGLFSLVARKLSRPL
# [4] = target: Phenylethanolamine N-methyltransferase (Homo sapiens) (UniProt P11086); experiment: as above; details: MTase-Glo luminescence, SAH detection, recombinant enzyme; measured here: PNMT max response; stronger effect = lower value
# Chain of Phenylethanolamine N-methyltransferase (Homo sapiens) (P11086 whole entry, looked up): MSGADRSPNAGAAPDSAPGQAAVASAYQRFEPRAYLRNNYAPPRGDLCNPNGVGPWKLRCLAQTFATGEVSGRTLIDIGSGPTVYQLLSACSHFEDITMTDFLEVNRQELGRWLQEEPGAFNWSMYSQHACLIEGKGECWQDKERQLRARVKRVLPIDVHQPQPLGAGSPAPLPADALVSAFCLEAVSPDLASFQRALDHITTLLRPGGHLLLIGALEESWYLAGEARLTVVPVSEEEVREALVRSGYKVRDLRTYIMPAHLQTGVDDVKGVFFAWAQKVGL
# [5] = qHTS drug screen for cell cycle checkpoint inhibitors in PARPi-resistant BRCA-mutant ovarian cancer cell lines. (AID 1963452; calls by dose curve); details: PEO1/OlaR viability, CellTiter-Glo luminescence, 96 h, stronger effect = lower value
# Summary of the method: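 PEO1, PEO4 and PEO1/OlaR ovarian cancer cells, 600 per well, exposed 96 h at 37C to a dilution series. Viability read by CellTiter-Glo luminescence, normalized to DMSO and empty wells; activity summarized as Z-AUC.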
# [6] = NCATS anti-infectives library activity on HEK293 viability as a counter-qHTS vs the C. elegans viability qHTS (AID 1745854); details: HEK293 viability counter-screen; series mostly up to 41.8 µM; further: potency means the concentration at half of the fitted maximal effect
# Summary of the method: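 HEK293 cells, 1500 per well, exposed 24 hr at 37C in 5% CO2 to compounds in a 1:5 titration, up to 41.7 uM final. Viability read as CellTiter-Glo luminescence after 10 min at room temperature.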
# [7] = target: Glutathione peroxidase 1 (Homo sapiens) (UniProt P07203); experiment: Primary qHTS Assay for Inhibitors of Recombinant Selenoprotein Glutathione Peroxidase 1 (GPX1) (AID 1845191); details: recombinant GPX1, GR-coupled NADPH fluorescence, 15 min; series mostly up to 48.8 µM; further: nearly all actives have a fitted effect of over 65% in size; further: potency means the concentration at half of the fitted maximal effect
# Chain of Glutathione peroxidase 1 (Homo sapiens) (P07203 whole entry, looked up): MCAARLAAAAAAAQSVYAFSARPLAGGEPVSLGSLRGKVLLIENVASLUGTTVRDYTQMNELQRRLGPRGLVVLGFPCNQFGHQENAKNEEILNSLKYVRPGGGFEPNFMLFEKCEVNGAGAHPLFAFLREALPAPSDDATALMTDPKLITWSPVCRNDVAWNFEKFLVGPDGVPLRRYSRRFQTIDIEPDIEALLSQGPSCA
# Summary of the method: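 GR-coupled assay: compounds preincubated 30 min at room temperature with GPX1, then reaction started with CHP; final 10 nM GPX1, 1 mM GSH, 0.5 mM CHP, 0.5 mM NADPH, 100 nM GR, 0.01% BSA, pH 7.5 Tris buffer. NADPH fluorescence (340/450 nm) read at 0 and 15 min.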
# [8] = NCATS anti-infectives library activity on the primary C. elegans qHTS viability assay (AID 1745855; calls by dose curve); details: C. elegans worm area imaging, day 7; series mostly up to 41.8 µM
# Summary of the method: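 Viability is taken from GFP fluorescence of PE254-GFP-FLuc C. elegans imaged by laser cytometry over 7 days. Ten L1 worms per well grow at 21 °C on TOP10 E. coli capsules with titrated compound; levamisole marks toxicity.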
smiles,measurement,setting,value
NC(=O)c1cccc2[nH]c(-c3ccc([C@@H]4CCCN4)cc3F)nc12,activity,[1],-9.14%
same,"activity change, negative = inhibition",[2],-8.18%
same,activity,[3],-23.8%
same,activity,[4],-6.69%
same,Z-AUC,[5],-0.692 (inactive)
same,Z-AUC,[5]; measured here: PEO1 parental Z-AUC,-1.03
same,Z-AUC,[5]; measured here: PEO4 Z-AUC,-0.377
CC(=O)N[C@@H](CC(=O)O)C(=O)N[C@@H](CCC(=O)O)C(=O)N[C@H](C(=O)N[C@H](C=O)CC(=O)O)C(C)C,Potency,[6],inactive
COc1ccc(OC)c2c1cc1n2CC(C)(C(=O)NC2CCCCC2)N(Cc2cccnc2)C1=O (centres undefined),activity,[1],-8.96%
same,"activity change, negative = inhibition",[2],-5.74%
same,activity,[3],-28.2%
same,activity,[4],-10.7%
CCCC1c2cccn2CCN1C(=O)Nc1ccc(Br)c(C)c1 (centres undefined),activity,[1],-4.66%
same,"activity change, negative = inhibition",[2],-2.02%
same,activity,[3],-7.57%
same,activity,[4],-6.57%
Cc1cc(C)c(NS(=O)(=O)c2ccc3c(c2)n(C)c(=O)n3C)c(C)c1,activity,[1],0.505%
same,"activity change, negative = inhibition",[2],0%
same,activity,[3],-39.4%
same,activity,[4],0.178%
COc1ccc2nc([C@H]3CCN(C4CCCCC4)C3)[nH]c2c1,activity,[1],-5.45%
same,"activity change, negative = inhibition",[2],4.16% [at 85.7 µM]
same,activity,[3],-3.99%
same,activity,[4],-4.21%
CC(C)Cn1c(=O)c2ccccc2n2c(CCC(=O)N3CCN(c4cccc(Cl)c4)CC3)nnc12,activity,[1],-1.89%
same,"activity change, negative = inhibition",[2],1.7%
same,activity,[3],-35.8%
same,activity,[4],-10.3%
COc1cc2nc(N3CCCCC3)nc(NC3CCN(Cc4ccccc4)CC3)c2cc1OC,activity,[1],11.8%
same,Potency,[2],0.968 µM (active)
same,activity,[3],-38.9%
same,activity,[4],1.57%
same,Potency,[7],16.1 µM (active)
COC(=O)c1cc2n(n1)CC(C)(C(=O)NC1CCC(C)CC1)N(Cc1ccc(OC)cc1OC)C2=O (centres undefined),activity,[1],-11.6%
same,"activity change, negative = inhibition",[2],-7.55%
same,activity,[3],-66.9%
same,activity,[4],-13.3%
COc1ccc(C2CC(=O)c3cc(-c4nc(-c5cccc([N+](=O)[O-])c5)cs4)c(=O)n(-c4ccccc4N)c3C2)cc1 (centres undefined),activity,[1],-0.514%
same,"activity change, negative = inhibition",[2],-4.17%
same,activity,[3],-5.71%
same,activity,[4],-5.29%
same,Potency,[7],inactive
CC1CC(C)CN(S(=O)(=O)c2ccc3c(c2)oc(=O)n3CC(=O)Nc2cccc(F)c2)C1 (centres undefined),activity,[1],1.38%
same,"activity change, negative = inhibition",[2],0%
same,activity,[3],-0.567%
same,activity,[4],-52.9%
COc1ccc(-c2[nH]nc3ncc(C(=O)N4CCC(c5ccccc5)CC4)nc23)c(C)c1,activity,[1],-39.6%
same,"activity change, negative = inhibition",[2],-20.4% [at 85.7 µM]
same,activity,[3],-23.9%
same,activity,[4],-53.6%
COc1ccc2cc(CNc3ccc(C)cc3)c(=O)n(CC(=O)Nc3cccc(C(F)(F)F)c3)c2c1,activity,[1],-6.71%
same,"activity change, negative = inhibition",[2],-9.44%
same,activity,[3],-13.5%
same,activity,[4],-7.35%
same,Potency,[7],inactive
CCN(CC)CCCNC(=O)CCc1nnc2n(Cc3ccc(F)cc3)c(=O)c3ccccc3n12,activity,[1],2.05%
same,"activity change, negative = inhibition",[2],0%
same,activity,[3],-4.75%
same,activity,[4],1.85%
Cc1cc(-c2cc3c(cn2)N(C)CCN(C)C3)ccn1,activity,[1],5.42%
same,"activity change, negative = inhibition",[2],4.1% [at 114 µM]
same,activity,[3],2.35%
same,activity,[4],3.56%
CC(=O)OC(C)(C)CCC(=O)[C@](C)(O)C1[C@H](O)C[C@@]2(C)C3CC=C4C(C[C@H](O)[C@@H](O)C4(C)C)[C@]3(C)C(=O)C[C@]12C (some centres undefined),Potency,[6],inactive
CC(NC(=O)c1ccc2c(=O)nc3c(-c4cccc(F)c4)n[nH]n3c2c1)c1ccc(F)cc1 (centres undefined),activity,[1],-18.4%
same,Potency,[2],13.6 µM (active)
same,activity,[3],-28.4%
same,activity,[4],-25.5%
Cc1ccccc1Sc1ccc(/C=C2\SC(=S)NC2=O)cc1[N+](=O)[O-],activity,[1],-5.04%
same,Potency,[2],42.9 µM (active)
same,activity,[3],-72.5%
same,activity,[4],-30.1%
same,Potency,[7],inactive
O=C(O)CCc1ccc(O)cc1,Potency,[6],inactive
COc1cc2c(c(OC)c1OC)-c1c(cc(OC)c(OC)c1OC)CC(C)C(C)C2 (centres undefined),Potency,[6],inactive
O=C(NCc1c(F)cc(F)cc1F)c1cn2c(c(O)c1=O)C(=O)N1C3CCC(C3)OC1C2 (centres undefined),Potency,[6],inactive
O=C(O)[C@H]1C2CCC(CC2)[C@@H]1Nc1nc(-c2c[nH]c3ncc(F)cc23)ncc1F,Potency,[6],inactive
same,Potency,[8],inactive
CC(=O)N1CCC(C(=O)N(CCCN2CCC(Cc3ccc(C(N)=O)cc3)CC2)c2ccc(C)c(Cl)c2)CC1,Potency,[6],inactive
O=C(O)/C(S)=C/c1c[nH]c2ccc(F)cc12,Potency,[6],inactive
CC(=O)Nc1ccc(C)c(C(=O)N[C@H](C)c2cccc3ccccc23)c1,Potency,[6],inactive
Nc1ccccc1NC(=O)c1cnccn1,Potency,[6],inactive
COC(=O)[C@H](CCSC)NC(=O)c1ccc(NC[C@@H](N)CS)cc1-c1ccccc1,Potency,[6],inactive
CC(C)=CCC/C(C)=C/CC/C(C)=C/C=C/C(C)=C/C(=O)O,Potency,[6],inactive
OC[C@H]1O[C@@H](Oc2c(O)cc(O)cc2/C=C/c2ccc(O)cc2)[C@H](O)[C@@H](O)[C@@H]1O,Potency,[6],inactive
O=C(Cc1ccccc1)Nc1nnc(NC2CCN(c3nnc(NC(=O)Cc4ccccc4)s3)CC2)s1,Potency,[6],inactive
COc1cc(O)c(CC=C(C)C)c2c1C(=O)CC(c1ccc(O)cc1)O2 (centres undefined),Potency,[6],inactive
Cc1cn2nc([C@@H]3CCCCN3C(=O)c3cc(Cl)ccc3NS(C)(=O)=O)cc2nc1N1CC[C@H](N)C1,Potency,[6],inactive
Cn1c(Cn2ccc(C(F)(F)F)c(Oc3cc(Cl)cc(C#N)c3)c2=O)n[nH]c1=O,Potency,[6],inactive
C=CC(=O)N1C/C(=C\c2ccc([N+](=O)[O-])cc2)C(=O)/C(=C/c2ccc([N+](=O)[O-])cc2)C1,Potency,[6],1.41 µM (active)
CCCCc1ccc(O)cc1O,Potency,[6],inactive
Oc1ccc(OC2CCCCO2)cc1 (centres undefined),Potency,[6],14.1 µM (active)
Cc1cccc2c3c(ccc12)C1=C(C(=O)C3=O)[C@@H](C)CO1,Potency,[6],inactive
O=C(O)c1cc(-c2ccc(/C=C3\SC(=S)N(Cc4ccccc4)C3=O)o2)ccc1Cl,Potency,[6],inactive
C=C(C)[C@@H]1CC[C@]2(C(=O)O)CC[C@]3(C)[C@H](CC[C@@H]4[C@@]5(C)CC[C@H](OC(=O)CC(C)(C)C(=O)O)C(C)(C)[C@@H]5CC[C@]43C)[C@@H]12,Potency,[6],inactive
CC(C)[C@H](NC(=O)OCc1ccccc1)C(=O)N[C@@H](C)C(=O)N[C@@H](CC(=O)O)C(=O)CF,Potency,[6],inactive
same,Potency,[8],inactive
CC(=O)O[C@@]1(C)C[C@@H](O)[C@]2(O)C=CO[C@@H](OC3OC(CO)C(O)C(O)C3O)[C@@H]21 (some centres undefined),Potency,[6],inactive
S=C(S)O[C@H]1C[C@H]2C[C@@H]1[C@@H]1CCC[C@H]21,Potency,[6],inactive
Cc1nc(N(C)C(=O)Cc2ccc(-c3ccccn3)cc2)sc1S(N)(=O)=O,Potency,[6],inactive
CC(C)C1=C2[C@H]3CC[C@@H]4[C@@]5(C)CC[C@H](OC(=O)CC(C)(C)C(=O)O)C(C)(C)[C@@H]5CC[C@@]4(C)[C@]3(C)CC[C@@]2([C@@H](O)CN(CCN(C)C)Cc2ccc(Cl)cc2)CC1=O,Potency,[6],inactive
CNC(=O)[C@@H](NC(=O)[C@H](CCCc1ccccc1)[C@H](C)N(O)C=O)C(C)(C)C,Potency,[6],inactive
Cc1cn([C@H]2O[C@@H](CO)[C@H](O)[C@H]2F)c(=O)[nH]c1=O,Potency,[6],inactive
Cc1nc2ccccc2c(-c2ccc3c(c2)CCCO3)c1C(OC(C)(C)C)C(=O)O (centres undefined),Potency,[6],inactive
